Compound activity as filed in PubChem BioAssay.
DT40 TDP1 no CPT: qHTS for Inhibitors of human tyrosyl-DNA phosphodiesterase 1 (TDP1): qHTS in cells in absence of CPT; Potency, µM (highest dose often 46.2 µM), for inactives: at the top dose activity change, negative = growth inhibition, usual class: inhibitors; 420,000 tested, 15% active; DT40 Tdp1-/- hTDP1 cells, no CPT, ATP luminescence, 48 h; further: potency means the concentration at half of the fitted maximal effect; nearly all actives have a fitted effect of over 55% in size
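Stably hTDP1-transfected Tdp1-null chicken DT40 cells were treated with library compounds minus camptothecin and grown for at least 48 hr at 37 °C, after which cellular ATP was quantified by luminescence.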
RORgamma inh: blocks mouse ROR gamma transcriptional activity; 310,000 tested, 5.4% active; Potency, µM (doses to about 53.6 µM), for inactives: at the top dose activity change, negative = inhibition, most hits filed as inhibitors; Drosophila S2 Gal4-RORgamma UAS-luciferase reporter, 20 h; P51450; further: potency means the concentration at half of the fitted maximal effect; nearly all actives have a fitted effect of over 60% in size
Target sequence (P51450 whole entry, looked up, the tested form may be a part): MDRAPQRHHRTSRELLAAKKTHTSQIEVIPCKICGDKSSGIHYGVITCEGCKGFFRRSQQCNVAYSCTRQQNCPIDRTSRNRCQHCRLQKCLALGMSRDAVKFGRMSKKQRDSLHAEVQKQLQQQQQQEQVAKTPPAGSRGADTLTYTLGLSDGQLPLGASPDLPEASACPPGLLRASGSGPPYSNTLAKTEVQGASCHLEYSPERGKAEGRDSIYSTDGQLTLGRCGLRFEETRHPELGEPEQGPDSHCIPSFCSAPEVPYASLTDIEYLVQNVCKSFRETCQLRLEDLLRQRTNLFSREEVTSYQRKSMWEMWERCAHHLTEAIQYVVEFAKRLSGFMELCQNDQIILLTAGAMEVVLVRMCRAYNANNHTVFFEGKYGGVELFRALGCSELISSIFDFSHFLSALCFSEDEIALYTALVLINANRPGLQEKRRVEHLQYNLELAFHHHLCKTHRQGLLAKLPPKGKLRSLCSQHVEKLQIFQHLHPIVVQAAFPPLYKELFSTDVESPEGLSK
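Stably transfected Drosophila Schneider cells are the test system, with ROR gamma fused to Gal4 and luciferase under UAS control; luminescence is read after 20 hr of 700 uM copper sulfate induction at ambient temperature.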
Gal4-VP16 FLuc: Gal4-VP16 reporter inhibition counter-screen; Drosophila S2 Gal4-VP16 UAS-luciferase, luminescence, 20 h; Potency, µM (highest dose often 53.6 µM), for the others: at the top dose activity, negative = inhibition, hits mostly inhibitors; 310,000 tested, 3.5% active;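 further: Gal4-VP16 expression switched on by copper sulfate through the metallothionein promoter; potency means the concentration at half of the fitted maximal effect; nearly all actives have a fitted effect of over 50% in size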
ELG1 DNA repair: ELG1-dependent DNA repair inhibition; 330,000 tested, 2.3% active; HEK293T ELG1-luciferase reporter, luminescence, 16 h; DNA damage induced by 5-fluorouridine; AID 504467; Potency, µM (titrated, usually from 46.1 µM), for inactives: at the top dose activity change, negative = inhibition, hits mostly inhibitors; further: potency means the concentration at half of the fitted maximal effect; nearly all actives have a fitted effect of over 55% in size
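Quantitative HTS, concentration-response format. 2,000 cells/well co-treated with 5-fluorouridine and compound, 16 hr in 5% CO2 at 37 °C; ONE-Glo luminescence read after 30 min.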
TDP1 cell CPT: growth inhibition of DT40 Tdp1-/-;hTDP1 cells with camptothecin (screen for TDP1 inhibitors) | chicken DT40 Tdp1-/-;hTDP1 cells + 20 nM CPT, ATP luminescence, 48 h | Potency, µM (highest dose often 46.2 µM), for inactives: at the highest dose activity change, negative = growth inhibition, hits mostly inhibitors | 420,000 tested, 12% active; further: potency means the concentration at half of the fitted maximal effect; nearly all actives have a fitted effect of over 55% in size
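Chicken DT40 Tdp1-/- cells complemented with human TDP1, 400 cells/well, exposed to compounds plus 20 nM camptothecin for at least 48 h at 37 C; viability read as ATP content by CellTiter-Glo luminescence.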
IL1B secr inh: inflammasome signaling inhibition, IL-1 beta readout; THP-1 LPS/ATP IL-1B secretion, AlphaLISA, 16 h; hits give low values; activity change, % at 57.5 µM; 360,000 tested, 4.7% active; AID 743279; in the data active means activity change below about -50%; inconclusive means mostly about -30% to -49%
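THP-1 cells pretreated 1 hr with compounds (up to 57.5 uM final), then stimulated with LPS (250 ng/mL final) plus ATP (1.25 mM final); secreted IL-1B measured by AlphaLISA after 16 hr, decreased signal indicating inhibition.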
Starred values were filed as active, the others as inactive; ? = inconclusive; / = not tested or not shown; [ ] = dose if it differs, or a comment. Sampled rows, rich in hits. Any-hit rate of the full collection: about 21%. Unless noted, the call rests on the fitted dose curve; in most records, active means well fitted curve in the direction sought with a large enough effect; inconclusive means small, poorly fitted or top-dose-only effect, or another doubt; inactive means no such curve, though single readings can be large; an effect the other way counts as inactive or inconclusive. On the % scale 0 is the no-effect control and ±100 the full control effect.

SMILES	DT40 TDP1 no CPT	RORgamma inh	Gal4-VP16 FLuc	ELG1 DNA repair	TDP1 cell CPT	IL1B secr inh
Cc1ccc2c(c1)nnn2C1CCN(C(=O)C23CC4CC(CC(C4)C2)C3)CC1	?	15%	5%	23µM*	?	-3
Cc1oc(-c2ccccc2Cl)nc1CS(=O)CC(=O)N1CCN(c2ccccc2)CC1 (stereo unspecified)	-25%	16%	1%	0%	-23%	-15
COc1ccc(OC)c(/C=N/Nc2cc(C)nc(N3CCOCC3)n2)c1	16µM*	3%	-8%	-14%	?	11
CC(C)C(c1nnnn1C1CCCCC1)N1CCc2ccccc21 (stereo unspecified)	?	-18%	-5%	-2%	?	5
COC(=O)c1cc2sc(Cl)cc2n1Cc1nc(-c2ccccc2F)oc1C	-12%	/	/	/	-20%	/
CCCn1nc(C(=O)N2CCN(S(=O)(=O)c3ccc(C)c(C)c3)CC2)c2ccccc2c1=O	?	/	/	23µM*	?	7
O=C(O)CCc1ccc(-c2cccs2)n1CC1CCCO1 (stereo unspecified)	-4%	-45%	7%	-14%	0%	4
CC(=O)c1cc2c(cc1NC(=O)CSc1nnc(C3CC3)n1C)OCO2	15%	/	/	/	22%	-4
O=[N+]([O-])c1ccc(C=NNC(=S)NN=Cc2ccc([N+](=O)[O-])cc2)cc1	-14%	/	/	/	?	28
Cc1ccc(NC(=O)C2(NC(=O)c3ccccn3)CCCCC2)cc1Br	?	6%	-3%	1%	21µM*	-10
O=c1c(/C=N\NS(=O)(=O)c2ccccc2)coc2ccc(Cl)cc12	-18%	/	/	15µM*	?	9
CC1CC2(CC(CN(C3CCCCC3)C3CCCCC3)OC2=O)C(=O)O1 (stereo unspecified)	5%	/	/	/	-23%	19
CCSc1ncc(Cl)c(C(=O)Nc2sc3c(c2C(=O)NCCOC)CCCC3)n1	?	/	/	/	-9%	/
O=C(C1CCC(Cn2c(=O)c3sccc3n(Cc3ccc(F)cc3)c2=O)CC1)N1CCOCC1 (stereo unspecified)	18µM*	/	/	/	23µM*	/
CCOC(=O)Cc1csc(NC(=S)NC(=O)CC(C)C)n1	-24%	11µM*	?	?	-4%	36
Cc1ccc(NC(=O)c2sc3nc(N4CCOCC4)c4c(c3c2N)CCCC4)cc1	?	/	/	/	-9%	-23
CCC(Sc1nnc(C)n2c1cc1occc12)C(=O)Nc1ccccc1OC (stereo unspecified)	21µM*	/	/	/	?	/
S=C1NCN(Cc2ccco2)CN1CCc1ccccc1	?	2.2µM*	11µM*	-10%	?	-2
CCOC(=O)N(C)c1c(CC)nc2c(OCc3ccc(Cl)cc3)cccn12	15µM*	/	/	/	21µM*	-27
O=S(=O)(NC1CC1)c1ccccc1	6%	-15%	0%	-2%	-15%	11
O=C1CCC(C(=O)N2CCSCC2)CN1CCc1ccccc1 (stereo unspecified)	33%	1%	6%	?	-13%	4
Cc1cccc(-n2cc(-c3ccccc3)c3c(NC4CCCC4)ncnc32)c1	16µM*	/	/	/	?	/
CCCCCC1=C2CNC(CCC)(C(=O)OC)C=C2C(C)C1=O (stereo unspecified)	/	23%	-3%	/	/	/
COc1ccc(OC(=O)C(C)N2C(=O)c3ccccc3C2=O)cc1 (stereo unspecified)	-18%	-18%[1.91 µM]	-5%	-12%	-17%	19
Cc1ccc(C)c(N=C2CCCN2Cc2ccccc2)c1C#N	16µM*	39%	0%	-15%	?	6
SMILES	DT40 TDP1 no CPT	RORgamma inh	Gal4-VP16 FLuc	ELG1 DNA repair	TDP1 cell CPT	IL1B secr inh
CCC(=O)Nc1ccc(N2CCCCC2)cc1	-7%	?	5%	?	?	-11
O=C1[C@H]2[C@@H](c3ccccc3)N[C@]3(CCCN(Cc4ccccc4)C3=O)[C@H]2C(=O)N1Cc1ccccc1	?	/	/	/	-17%	-14
COc1ccc(NS(=O)(=O)c2cccc(C(=O)N3CCCC3)c2)cc1	2%	/	/	-5%	-17%	11
Cc1nn(-c2ccccc2Cl)c(Cl)c1/C=N/Nc1nc2ccccc2s1	12µM*	1µM*	0.32µM*	?	?	12
O=c1nc(-c2ccccc2)c2cc(SC(F)F)ccc2[nH]1	0.41µM*	26%	-2%	-14%	-5%	5
COCC(=O)Nc1ccccc1-c1ccccc1	17%	-19%	-1%	12%	-9%	12
COc1ccc(/C=N/NC(=O)c2cccc(NC(=O)c3ccccc3Cl)c2)cc1	4.6µM*	24%	-1%	?	3.7µM*	88
CC(C)c1ccc(NC(=O)CN(C)S(=O)(=O)c2ccc3c(c2)n(C)c(=O)c(=O)n3C)cc1	?	/	/	/	-30%	/
CC1CCCN(C(=O)CN(c2ccccc2)S(=O)(=O)c2ccc(F)cc2)C1 (stereo unspecified)	-21%	/	/	20%	6%	-3
CC12CCC(C(=O)n3c1nc1ccccc13)C2(C)C (stereo unspecified)	21µM*	-30%	-1%	-17%	18µM*	?
COc1ccc(CCn2c3c(c(=O)[nH]c2=S)CN(Cc2ccccc2)CN3)cc1OC	-21%	/	/	/	?	/
Cc1ccc(-n2nc(C)c3c(C)c(CCC(=O)NCc4ccccc4Cl)c(C)nc32)cc1C	?	/	/	/	-4%	/
Cc1ccccc1OCC(=O)N/N=C/c1cn(Cc2ccccc2)c2ccccc12	?	18µM*	?	7%	-29%	30
CCCCNC(=O)C1C(c2ccc(C(F)(F)F)cc2)=Nc2ccccc2N1C(=O)c1ccc2nc(C)[nH]c2c1 (stereo unspecified)	?	/	/	/	?	-27
CCc1ccc(C(=O)c2cn(CC(=O)Nc3ccc(OC)c(OC)c3)c3ccc(C)cc3c2=O)cc1	3%	/	/	/	1%	/
CCCC(=O)Nc1ccc(C(=O)NNC(=O)c2cccc([N+](=O)[O-])c2)cc1	-10%	-9%	-5%	0%	-4%	-3
Cn1c(=O)cc(SCC(=O)N2CCN(c3ccccc3)CC2)c2ccccc21	?	0%	8%	-19%	16µM*	-10
Cc1ccc(NC(=S)NN(C)c2cc(C)nc(C)n2)cc1	-2%	-5%	-20%	?	6%	26
